# Assay results: the supplement of paper PMC13380429
# Values without a mark were called inactive.
# System: Vero E6 infected with SARS-CoV-2
# Assay: inhibition of SARS-CoV-2 cytopathic effect; higher = more antiviral protection, active = above 15
# Conditions: 48 h
Compound,inhibition of SARS-CoV-2 cytopathic effect (1 nM) [%],inhibition of SARS-CoV-2 cytopathic effect (8.33 nM) [%],inhibition of SARS-CoV-2 cytopathic effect (100 nM) [%],inhibition of SARS-CoV-2 cytopathic effect (833.33 nM),inhibition of SARS-CoV-2 cytopathic effect (10000 nM)
Clc1ccc([C@]23CNC[C@H]2C3)cc1Cl [amitifadine],0.8,2.82,0.87,1.86%,3.82%
CNc1nc(-c2ccc3c(N)n[nH]c3c2)cc(N2C[C@@H](C(=O)NC3CCCCC3)CC[C@H]2C)n1,2.6,3.93,1.23,0.1%,-5.35%
NC(=O)N1c2ccccc2CC(=O)c2ccccc21 [oxcarbazepine],0.74,3.71,4.19,-0.85%,4.57%
C[C@H](N)[C@H](O)c1ccc(O)c(O)c1 [levonordefrin],-3.75,0.14,-1.88,1.27%,-2.48%
NS(=O)(=O)c1cc2c(cc1C(F)(F)F)NCNS2(=O)=O [hydroflumethiazide],0.67,2.12,1.79,0.37%,0.46%
C[C@@H](N[C@H]1CCCC[C@@H]1NC(=O)c1ccc(Cl)cc1)c1cccc2ccccc12 [Calhex-231],-0.12,-0.88,1.31,5.65%,-1.86%
N#Cc1cc2c(OCC(O)CN3CCN(C(c4ccccc4)c4ccccc4)CC3)cccc2[nH]1 (stereo not given),0.5,-0.23,0.3,4.21%,-2.26%
Cn1cnc2c(NCc3ccccc3)nc(NCCO)nc21 [olomoucine],1.4,1.88,1.77,-0.46%,-0.63%
NCCc1c[nH]c2ccc(C(N)=O)cc12 [5-carboxamidotryptamine],2.2,0.54,3.52,15.1% (active),1.89%
CCCCCCCCCCCCCCCCCCCCCC(=O)Nc1ccn([C@@H]2O[C@H](CO)[C@@H](O)[C@@H]2O)c(=O)n1 [enocitabine],-3,-4.05,-1.69,-5.11%,-4.84%
COc1cc2c(NC3CCN(C(C)C)CC3)nc(N3CCC(F)(F)CC3)nc2cc1OCCCN1CCCC1,-0.61,0.14,3.08,0.9%,68.5% (active)
O=[N+]([O-])c1cc(O)c(O)c([N+](=O)[O-])c1,-0.65,-3.05,-3.12,1.93%,-3.2%
O=C(N[C@@H]1CC[C@@H](c2cccc(F)c2F)CN(CC(F)(F)F)C1=O)N1CCC(n2c(=O)[nH]c3ncccc32)CC1 [telcagepant],0.8,6.42,7.5,2.53%,5.63%
CCCCCC(O)CCCC(=O)O (stereo not given),-2.76,-6.54,-3.55,-1.75%,-6.15%
COc1ccc(NS(=O)(=O)c2ccc(N)cc2)nn1 [sulfamethoxypyridazine],3.44,2.28,2.29,3.71%,2.16%
CN1c2c([nH]c(N)nc2=O)NC[C@@H]1CNc1ccc(C(=O)N[C@@H](CCC(=O)O)C(=O)O)cc1 [metafolin],4.85,2.72,1.95,0.81%,2.93%
CCCCCN(CCCOC)C(=O)[C@@H](CCC(=O)O)NC(=O)c1ccc(Cl)c(Cl)c1 [dexloxiglumide],-5.32,-1.73,2.58,-1.51%,2.38%
C[C@]1(O)C[C@@H](c2nc(-c3ccc4ccc(-c5ccccc5)nc4c3)c3c(N)nccn32)C1 [linsitinib],1.22,-0.2,-1.12,0.58%,1.2%
CN[C@@H]1[C@@H](O)[C@@H](O[C@@H]2[C@@H](O)[C@H](O[C@H]3O[C@H](CN)[C@@H](O)[C@H](O)[C@H]3O)[C@@H](N)C[C@H]2NC(=O)[C@@H](O)CN)OC[C@]1(C)O [isepamicin],-2.06,1,3.72,-1.29%,-1.06%
COc1cc(C(=O)NS(=O)(=O)c2ccccc2C)ccc1Cc1cn(C)c2ccc(NC(=O)OC3CCCC3)cc12 [zafirlukast],-1.22,-0.73,0.48,0.88%,-2.73%
CN/C(=N\S(=O)(=O)c1ccc(Cl)cc1)N1C[C@H](c2ccccc2)C(c2ccc(Cl)cc2)=N1 (racemic),-2.29,-0.66,-0.25,1.24%,-3.73%
CC(O)(CS(=O)(=O)c1ccc(F)cc1)C(=O)Nc1ccc(C#N)c(C(F)(F)F)c1 (stereo not given) [bicalutamide],-2.58,-1.35,0.77,-0.42%,-0.92%
Cc1oc2ccccc2c1CNC(=O)NCc1cccs1,-0.41,1.63,0.18,-0.46%,3.09%
FC(F)(F)c1ccccc1-c1cc(C(F)(F)F)c2[nH]c(C3=NOC4(CCCCC4)C3)nc2c1,-0.82,0.77,-0.98,-2.13%,-3.97%
Cc1ccc(-c2ncc(Cl)cc2-c2ccc(S(C)(=O)=O)cc2)cn1 [etoricoxib],2.49,0.25,-0.65,-1.22%,-1.11%
O=C1Cc2c([nH]c3ccc(Br)cc23)-c2ccccc2N1 [kenpaullone],-1.82,-2.19,0.37,0.56%,12%
O=C(Oc1ccc([N+](=O)[O-])cc1)N1CCN(Cc2cccc(Oc3ccccc3)c2)CC1,-1.56,-2.22,-1.22,-1.53%,1.51%
C[C@H](Oc1cc(-c2cnn(C3CCNCC3)c2)cnc1N)c1c(Cl)ccc(F)c1Cl [crizotinib-(S)],0.35,-0.2,-0.33,-0.47%,54.7% (active)
